Compound activity deposited in PubChem by several laboratories.
Rows were chosen to be rich in hits. Some 4.5% of all compounds tested hit in one or more screens of this group.
GDH-TPI counter-1 = inhibits GDH-TPI coupling enzymes, artifact for Mtb FBA screen; 1.2% of 360,000 active; GDH-TPI coupled enzyme counterscreen, NADH absorbance; AID 588335; inhibition, % at 4.8 µM; in the data active means inhibition above about 30%;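 further: 0% = DMSO wells and 100% = wells lacking the enzyme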
PfHsp40 yeast = compounds rescuing yeast from Plasmodium falciparum HSP40 toxicity; S. cerevisiae expressing PfHsp40, growth rescue, ATP luminescence; 0.68% of 340,000 active; AID 504582; growth rescue, % at 12.5 µM; in the data active means growth rescue above about 28%, passing the limit was not always enough; inconclusive means no clear call, values can overlap the other calls;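 further: yeast W303a lacking pdr1 and pdr3 grown in galactose medium; growth measured after three days at 30 °C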
BJeLR lethal = BJeLR cell viability loss; BJeLR (HRASV12) viability, CellTiter-Glo ATP luminescence, 48 h; inhibition, % (test concentration not listed); 0.17% of 300,000 active; in the data active means inhibition above about 50%; inconclusive means no clear call, values can overlap the other calls
PrP UTR inh = suppresses PrP 5' UTR mRNA reporter expression | cell-based PrP 5' UTR mRNA reporter, plate reader | inhibition, % (concentration not given with the values) | 0.35% of 340,000 active; in the data active means inhibition above about 52%; further: 0 = median of the neutral control wells
Mtb FBA inh = inhibitors of M. tuberculosis fructose-bisphosphate aldolase; P9WQA3; purified M. tuberculosis FBA, fluorescence read-out; inhibition, % at 1 µM; 2.3% of 360,000 active; AID 588726;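 further: 0% = vehicle and 100% = reference inhibitor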
Target sequence (P9WQA3 whole entry, looked up): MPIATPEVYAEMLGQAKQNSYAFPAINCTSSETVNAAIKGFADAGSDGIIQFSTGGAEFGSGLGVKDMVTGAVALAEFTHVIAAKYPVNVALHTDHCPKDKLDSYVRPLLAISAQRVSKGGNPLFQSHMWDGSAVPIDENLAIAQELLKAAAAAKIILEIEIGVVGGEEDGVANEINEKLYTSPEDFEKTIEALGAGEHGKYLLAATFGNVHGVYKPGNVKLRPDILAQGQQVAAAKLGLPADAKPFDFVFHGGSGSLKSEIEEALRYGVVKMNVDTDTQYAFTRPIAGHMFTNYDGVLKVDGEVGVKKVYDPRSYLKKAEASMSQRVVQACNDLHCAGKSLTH
PrPC TRFRET = reduces human prion protein on the cell surface; P04156; cell surface PrPC, TR-FRET read-out; inhibition, % at 13.8 µM; 0.43% of 370,000 active; AID 720596; in the data active means inhibition above about 24%; further: 0% = median of the test wells and 100% = reference compound wells
Mtb FBA inh conf = Mtb FBA inhibition, confirmed | shares compounds with Mtb FBA inh | purified M. tuberculosis FBA, fluorescence read-out | inhibition, % at 1 µM | 78% of 5,600 active | AID 651616;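 further: 0% = vehicle wells and 100% = reference inhibitor wells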
GDH-TPI counter-2 = inhibits GDH-TPI coupling enzymes, flagging Mtb FBA hits. AID 652141. inhibition, % at 1 µM. 81% of 5,600 active. GDH-TPI coupled enzyme counterscreen, fluorescence. shares compounds with Mtb FBA inh; in the data active means inhibition above about 10%
GDH-TPI DR = counter-screen for M. tuberculosis FBA inhibitors: GDH-TPI dose response | shares compounds with Mtb FBA inh | GDH-TPI coupled enzyme assay, fluorescence, artifact counterscreen | IC50, µM | 79% of 170 active | AID 652145; call rule not given here
The depositor's hits bear a star; ? = inconclusive; · = no result shown; + = active, no number. Unless noted, no stated cut-off is given here; in the data, active means inhibition above about 27%; inactive means the rest.

SMILES	GDH-TPI counter-1	PfHsp40 yeast	BJeLR lethal	PrP UTR inh	Mtb FBA inh	PrPC TRFRET	Mtb FBA inh conf	GDH-TPI counter-2	others
COC(=O)[C@@H]1C[C@@]2(c3ccccc3)c3ccccc3N(S(=O)(=O)c3ccccc3)[C@H]2N1C(=O)CNC1CCCCC1	·	·	·	·	·	-16	·	·
CN1CCCC(C)(C(=O)Nc2ccc3scnc3c2)C1 (stereo not given)	8	·	·	·	-2	4	·	·
Cc1nc2c(cc1N)nc(C)n2Cc1ccccc1	0	0	-2	-12	99*	2	20	3	GDH-TPI DR=1.2*
O=C(CNC(=O)c1cccc(Cl)c1)NCC(c1cccs1)N1CCOCC1 (stereo not given)	2	-1	·	0	3	-2	·	·
O=S(=O)(c1ccc2c(c1)OCCO2)N1CCN(c2cccc(Cl)c2)CC1	3	11	15	-10	0	4	·	·
CCOc1ccc2[nH]c3c(NCCN(CC)CC)ncnc3c2c1	7	0	9	3	21	-13	·	·
CSc1nsc(SC)c1CO	-7	0	-9	-11	39*	3	2	-8
CC(/C=N/n1c(-c2ccc(Cl)cc2)n[nH]c1=S)=C\c1ccco1	14	2	-6	0	3	-9	·	·
Cc1cccn2c(=O)c3cc(C(=O)N4CCOCC4)n(C)c3nc12	17	-1	-14	-13	66*	-2	-10	-11
Cc1cc(NC(=O)c2ccc(NS(=O)(=O)c3ccc(F)cc3)cc2)no1	·	·	·	·	·	-2	·	·
COc1ccccc1CC(=O)Nc1ccc2c(C)cc(=O)oc2c1	22	-1	0	-33	37*	-5	101*	82*
COc1ccc(CN(CCN2CCOCC2)C(=O)c2cc(F)ccc2F)cc1OC	·	·	·	·	·	1	·	·
O=C(Nc1ncn[nH]1)c1ccccc1O	1	1	6	-18	56*	-6	+	+
O=C(O)COc1ccccc1-c1nc(-c2ccccc2)c(-c2ccccc2)[nH]1	6	1	8	-13	88*	3	53*	29*
Cc1sc(NC(=O)C2CSC3(C)CCC(=O)N23)nc1-c1ccccc1 (stereo not given)	1	1	-19	-10	2	-7	·	·
O=c1[nH]cnc2nn(-c3ccccc3)nc12	19	0	-1	-38	99*	-1	9	6
CC(=O)Oc1c(-c2ccc(Br)o2)oc2ccccc2c1=O	30	?	-5	-16	79*	0	47*	41*
Cc1ccc2cc(C#N)c(NCCNC(=O)C3CCC3)nc2c1C	-1	1	11	-17	52*	-1	2	-2
COc1ccc(NC(=O)Cn2cnc3sc(C)c(S(=O)(=O)N4CCOCC4)c3c2=O)cc1Cl	13	-1	-4	-11	2	2	·	·
CC(Oc1ccc2c(-c3ccccc3)cc(=O)oc2c1)C(=O)NCCCN1CCOCC1 (stereo not given)	13	-1	-18	3	-1	-11	·	·
COC(=O)c1ccncc1N	0	-1	-4	-10	47*	9	7	-4
Cc1ccc2oc(-c3cccc(N)c3)nc2c1	2	2	-6	-37	78*	-2	63*	58*
CCCc1cc(NC(=O)COC(=O)c2nccnc2N)n(-c2ccccc2)n1	16	-1	·	3	85*	0	51*	45*
CCOC(=O)c1cccc(NC(=O)C2CCCN(c3nnc(N4CCCC4=O)s3)C2)c1 (stereo not given)	3	0	-9	-7	3	1	·	·
COc1cccc(-c2nc(-c3ccccc3)c(-c3ccccc3)[nH]2)c1OCC(=O)O	12	1	0	-39	84*	5	70*	54*
SMILES	GDH-TPI counter-1	PfHsp40 yeast	BJeLR lethal	PrP UTR inh	Mtb FBA inh	PrPC TRFRET	Mtb FBA inh conf	GDH-TPI counter-2	others
COCc1nnc(NC(=O)c2ccccc2Oc2ccccc2)s1	8	0	4	-7	73*	4	158*	119*
O=C(CSc1nnc(-c2cccnc2)n1C1CCCCC1)N1CCCC1	·	·	·	·	·	-4	·	·
COc1ccc2oc(C(=O)OCC(=O)N3CC(C)CC(C)C3)c(C)c2c1 (stereo not given)	9	1	-14	-29	31*	-3	57*	51*
COc1ccc(-c2cc(C(=O)NCC3CCCO3)c3ccccc3n2)cc1 (stereo not given)	9	0	7	-22	46*	-1	178*	173*
COc1ccc(N(CC(=O)NC2CCCCC2)C(=O)CCC(=O)Nc2nc(C)cs2)cc1	0	0	3	-7	-1	-2	·	·
CCOC(=O)CC(=O)CSc1nc(-c2cccnc2)cc(C)c1C#N	8	0	0	-8	3	-11	·	·
COC(=O)[C@H]1C[C@@]2(c3ccccc3)c3ccccc3N(S(=O)(=O)c3ccccc3)[C@H]2N1	·	·	·	·	·	4	·	·
CC(C(=O)Nc1ccc(Cl)cc1)N(C)Cc1cccs1 (stereo not given)	-1	0	12	-2	2	4	·	·
COc1ccc(-c2cc(C(=O)NCC3CCCO3)c3cc(C(C)C)ccc3n2)cc1 (stereo not given)	24	0	1	-17	67*	2	10	-3	GDH-TPI DR=1.6*
CCCN1CCC(N2CCCC(C(=O)O)C2)CC1 (stereo not given)	5	0	7	-17	1	13	·	·
Cc1ccc(SCC(=O)NC(=O)NC2CCCC2)c(C)c1	0	-2	·	-4	1	-2	·	·
CC(C)n1c(/C=C/c2ccccc2)nc2ccccc21	34*	-1	-20	-70	67*	-1	36*	20*
Cc1ccc2nc(NCCO)nc(-c3ccccc3)c2c1	0	0	0	8	37*	-7	73*	48*
C=CCOc1c(CNc2cccc(C(=O)O)c2)cccc1OC	-4	1	3	-25	29*	10	39*	53*
C/C(=N/Nc1ccc(C)cc1)C1(C)N(O)C(C)(C)C(c2ccco2)=[N+]1[O-] (stereo not given)	8	1	2	-12	33*	-1	74*	58*
COc1ccccc1NC(=O)COC(=O)CCc1ccc(S(=O)(=O)N2CCOCC2)cc1	14	-1	·	-13	31*	-2	162*	134*
